According to PubChem BioAssay (NCI):
About 79,000 compounds went through this panel and 15% of them were active in at least one assay; those are over-represented in the sample as a whole. A number with no mark means an inactive call. Activity calls are given as the source filed them. Rule as the data show it: active = growth inhibition above about 70%; inactive = the rest.

Key:
[1] = NCI Yeast Anticancer Drug Screen. Data for the rad50 strain (AID 155);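 also: 0% = growth of vehicle-only cultures of the same strain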; settings: S. cerevisiae rad50 strain growth inhibition, hits give high values
Summary of the method: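 Yeast carrying a defined DNA repair defect were exposed to test compounds, and growth was compared with vehicle-treated controls to give percent inhibition.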

[2] = NCI Yeast Anticancer Drug Screen. Data for the mec2-1 strain (AID 157); settings: S. cerevisiae mec2-1 strain, hits give high values
Summary of the method: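 Compounds were applied to mec2-1 yeast cells. Their growth was then compared with that of vehicle-treated cultures to give growth inhibition.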

[3] = NCI Yeast Anticancer Drug Screen. Data for the sgs1 mgt1 strain (AID 161);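 also: 0% = growth of cultures given vehicle only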; settings: S. cerevisiae sgs1 mgt1 strain, hits give high values
Summary of the method: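 This yeast growth screen uses a strain with defined DNA-repair lesions; compound-treated growth is compared with vehicle-treated growth.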

[4] = NCI Yeast Anticancer Drug Screen. Data for the cln2 rad14 strain (AID 165);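 also: 0% = growth equal to vehicle treated cultures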; settings: S. cerevisiae cln2 rad14 strain, hits give high values
Summary of the method: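 Strain: cln2 rad14 yeast, altered in cell cycle control and DNA damage repair. Read-out: growth inhibition vs vehicle.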

[5] = NCI Yeast Anticancer Drug Screen. Data for the bub3 strain (AID 167); settings: S. cerevisiae bub3 mutant strain, hits give high values
Summary of the method: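 Compounds were applied to a genetically altered yeast strain carrying a cell-cycle control defect. Growth inhibition was scored against vehicle-treated controls.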

[6] = NCI Yeast Anticancer Drug Screen. Data for the mlh1 rad18 strain (AID 175); settings: S. cerevisiae mlh1 rad18 strain growth inhibition, hits give high values
Summary of the method: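 A repair-deficient yeast strain is exposed to test compound, and growth is scored relative to vehicle-treated controls.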

[7] = at 5.0 µM (retest, dose inferred, filed as 0.5)
[8] = at 50.0 µM (retest, dose inferred, filed as 5.0)

Compound	growth inhibition [1, 7] [%]	growth inhibition [1, 8]	growth inhibition ([1]; at 50.0 µM)	growth inhibition [2, 7] [%]	growth inhibition [2, 8]	growth inhibition ([2]; at 50.0 µM)	growth inhibition [3, 7] [%]	growth inhibition [3, 8]	growth inhibition ([3]; at 50.0 µM)	growth inhibition [4, 7] [%]	growth inhibition [4, 8]	growth inhibition ([4]; at 50.0 µM)	growth inhibition [5, 7] [%]	growth inhibition [5, 8]	growth inhibition ([5]; at 50.0 µM)	growth inhibition [6, 7] [%]	growth inhibition [6, 8]	growth inhibition ([6]; at 50.0 µM)
COc1ccc(C2C3=C(CCCC3=O)Oc3cc4c(cc32)OCO4)c(OC)c1 (configuration not stated)	17	92% (active)	3.95%	-3	90% (active)	18.8%	6	92% (active)	-11.7%	6	88% (active)	-6.1%	8	94% (active)	1.05%	4	92% (active)	8.95%
COC(=O)Nc1nc2ccc(C(C)(O)c3cccs3)cc2[nH]1 (configuration not stated)	-2	92% (active)	97% (active)	-8	95% (active)	98.2% (active)	3	95% (active)	98% (active)	-15	87% (active)	92.2% (active)	-3	94% (active)	97.1% (active)	-5	95% (active)	97.8% (active)
CC(=O)c1cccc([N+](=O)[O-])c1	-2	5%	27.4%	-2	2%	-9.25%	-1	2%	24.4%	-1	-2%	44.9%	1	7%	9.25%	-3	3%	9%
Oc1c(Cl)cc(CN(Cc2cc(Cl)c(O)c(Cl)c2)C2CCCCC2)cc1Cl	10	87% (active)	97.8% (active)	1	88% (active)	98.9% (active)	2	88% (active)	97.6% (active)	-17	51%	98.2% (active)	-9	88% (active)	97.6% (active)	-12	95% (active)	98% (active)
CCC[CH2][Sn]([CH2]CCC)([O]C(=O)c1cc(F)cc(F)c1)[O][Sn]([CH2]CCC)([CH2]CCC)[O]C(=O)c1cc(F)cc(F)c1	48	88% (active)	83% (active)	57	97% (active)	88.7% (active)	40	95% (active)	89.7% (active)	30	88% (active)	85.8% (active)	49	99% (active)	89% (active)	44	96% (active)	87.7% (active)
O=Cc1ccc2c(c1)CC1(C2)Cc2ccc3c(c2C1)CCC3 (configuration not stated)	-1	68%	92.9% (active)	0	78% (active)	89.3% (active)	14	81% (active)	87.6% (active)	-2	41%	73% (active)	-1	74% (active)	91.5% (active)	1	74% (active)	84.8% (active)
CCCCNc1cccc2ncccc12	11	53%	17.1%	9	34%	9.85%	14	58%	21.8%	9	28%	-3.9%	4	31%	-4.2%	21	57%	50%
CN(C)/N=C\C1CC=CCC1 (configuration not stated)	-148	-148%	25.2%	-46	-51%	5.35%	-58	-61%	30.9%	-58	-70%	82.9% (active)	-71	-80%	21.8%	-141	-120%	38%
CCCC(C)(O)C(C)CC (configuration not stated)	2	5%	19.1%	0	-1%	9.3%	-1	0%	-0.85%	-3	-8%	-6.9%	-3	8%	2.45%	-2	0%	7.7%
